From PubChem BioAssay
IL-1B inflam inh = inhibitors of inflammasome signaling (IL-1 beta secretion); THP-1 LPS/ATP IL-1B secretion, AlphaLISA, 16 h; stronger effect = lower value; activity change, % at 57.5 µM; actives 4.7% (n = 360,000); in the data active = activity change below about -50%; inconclusive = mostly about -30% to -49%
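Secreted IL-1B measured by AlphaLISA bead assay after 16 h compound exposure of THP-1 cells; compounds (final up to 57.5 uM) added 1 h before LPS (250 ng/mL) and ATP (1.25 mM) stimulation; lower signal means less secretion.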
TDP1 cell noCPT = qHTS for Inhibitors of human tyrosyl-DNA phosphodiesterase 1 (TDP1): qHTS in cells in absence of CPT; Potency, µM (series often up to 46.2 µM), usual class: inhibitors; AID 686978, 2013; actives 15% (n = 420,000); DT40 Tdp1-/- hTDP1 cells, no CPT, ATP luminescence, 48 h; note: nearly all actives have a fitted effect of over 55% in size
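DT40 Tdp1-/-;hTDP1 cells, no CPT (DMSO vehicle only), 400 cells/well; compounds pin-transferred; ≥48 hr, 37 °C; CellTiter-Glo 30 min RT dark, luminescence read.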
DT40 TDP1 CPT = DT40-hTDP1 cell growth loss with CPT | chicken DT40 Tdp1-/-;hTDP1 cells + 20 nM CPT, ATP luminescence, 48 h | Potency, µM (series often up to 46.2 µM), most hits filed as inhibitors | actives 12% (n = 420,000); note: nearly all actives have a fitted effect of over 55% in size
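Chicken DT40 Tdp1-/- cells stably complemented with human TDP1 were seeded at 400 cells/well in medium containing 20 nM camptothecin, exposed to pin-transferred compounds, and grown at 37 °C for at least 48 hr. Viability was read as ATP luminescence.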
HT1080 IDH1KD tx = kills HT-1080 cells with IDH1 knockdown; HT-1080 IDH1 knockdown viability, ATP luminescence, 48 h; Potency, µM (titrated, usually from 46.1 µM), usual class: cytotoxic; actives 2% (n = 360,000); AID 686971
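In this qHTS, HT-1080 cells depleted of IDH1 are exposed for 48 h at 37 °C to compound titrations. Toxicity is scored from CellTiter-Glo luminescence, with DMSO as full viability and medium alone as none.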
HT1080-NT tox = kills 2HG-producing HT-1080-NT fibrosarcoma cells; HT-1080-NT fibrosarcoma viability, CellTiter-Glo ATP luminescence, 48 h; Potency, µM (doses to about 46.1 µM), hits mostly cytotoxic; actives 1.6% (n = 360,000); AID 686970;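 note: NT is the 2HG producing partner of a matched IDH1 knockdown line; nearly all actives have a fitted effect of over 55% in size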
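Viability of the 2HG-overproducing fibrosarcoma line after 48 hours of compound exposure at 37 degrees C was determined by luminescence with CellTiter-Glo, and concentration-effect curves were then fitted and categorized.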
ELG1 repair inh = ELG1-dependent DNA repair inhibition; HEK293T ELG1-luciferase reporter, luminescence, 16 h; DNA damage induced by 5-fluorouridine; actives 2.3% (n = 330,000); Potency, µM (highest dose often 46.1 µM), usual class: inhibitors; note: nearly all actives have a fitted effect of over 55% in size
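In this reporter screen, reduction of luminescence relative to DMSO vehicle indicated activity. Compounds and 5-fluorouridine were added together to 2,000 cells per well, incubated for 16 hr at 37 °C, then developed with ONE-Glo.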
A number is an active result; 0 = inactive; ? = inconclusive; - = no result given; [ ] = another dose, or the depositor's remark. Most compounds without a hit are left out; they make up all but 19% or so of the library. Unless noted, calls come from the whole dose curve; as a rule, active = well fitted curve in the direction sought with a large enough effect; inconclusive = small, poorly fitted or top-dose-only effect, or another doubt; inactive = no such curve, though single readings can be large; an effect the other way counts as inactive or inconclusive.

SMILES	IL-1B inflam inh	TDP1 cell noCPT	DT40 TDP1 CPT	HT1080 IDH1KD tx	HT1080-NT tox	ELG1 repair inh
O=C(O)c1cc2cccc([N+](=O)[O-])c2[nH]1	-	0	0	0	0	-
Cn1c(C=O)c(C#Cc2ccccc2)c2ccccc21	0	23µM	?	0	0	0
Cc1c(C(=O)NCc2ccccc2)oc2c1-c1[nH]ncc1CC2	-	0	?	-	-	-
O=C(Nc1cccc(S(=O)(=O)Nc2ccccc2F)c1)c1ccc2ccccc2n1	-51	23µM	?	0	0	?
Cc1ccc(Nc2nc(N)nc(CC#N)n2)cc1	0	0	0	7.08µM	12.6µM	?
CCOc1ccc(CCNC(=O)c2ccc(Cn3c(=O)c4cccn4c4cccnc43)cc2)cc1	-	20.6µM	13µM	-	-	-
CCc1ccc(NC(=O)C[n+]2cc(-c3ccc(C)cc3)n3c2CCC3)cc1	?	3.66µM	2.31µM	0	?	11.6µM
CCOc1c(Br)cc(C2CC(=O)Nc3cc4c(cc32)OCO4)cc1OC (centres undefined)	-	4.6µM	2.9µM	-	-	-
COc1cccc(OC)c1C(=O)OCc1c(-c2ccccc2)ncc2ccccc12	0	18µM	21µM	0	0	?
C[C@@H]1CN([C@H](C)CO)S(=O)(=O)c2ccc(-c3ccc(C(=O)N(C)C)cc3)cc2O[C@H]1CN(C)C(=O)Cc1ccccn1	0	0	0	0	0	-
Cc1ccc(CN2CCCn3nc(C(=O)NCc4cc(C)ccc4C)cc3C2=O)cc1	-	16µM	15µM	-	-	-
Cc1cc(Br)cn2c(Cc3ccsc3)c(-c3cccc(Cl)c3)nc12	0	?	0	0	0	-
COc1ccccc1N1CCN(C(=O)Cn2nnc(-c3ccncc3)n2)CC1	0	0	0	0	0	0
CN1C(C(=O)c2ccccc2)=C(OC(=O)c2ccc(Br)cc2)c2ccccc2S1(=O)=O	-	20.6µM	?	-	-	-
Cc1ccc(C(=O)NCCc2nnc3ccc(NCc4ccc5c(c4)OCO5)nn23)cc1	0	?	?	0	0	0
Cc1occc1-c1nnc(SCC(=O)Nc2ccccc2)n1Cc1ccccc1	0	?	0	0	0	?
O=S(=O)(c1ccc(C(F)(F)F)cc1)N1CCN(c2nc(-c3cccs3)nc3ccccc23)CC1	-	0	0	0	0	-
COc1ccccc1NC(=O)CSc1nc2ccccc2c(=O)n1C	0	9.2µM	15µM	0	0	?
COC(=O)[C@@]12CCCCN1[C@H](c1ccc(-c3cc(C(C)=O)cs3)cc1)[C@H]1C(=O)N(C)C(=O)[C@H]12	0	3.7µM	5.2µM	0	0	?
c1ccc(COn2c(-c3ccccc3)nc3c2CCc2nonc2-3)cc1	0	25.9µM	?	0	0	?
COc1ccccc1NS(=O)(=O)c1cccc(NC(=O)c2nc3nc(C)cc(C)n3n2)c1	0	13µM	23µM	0	0	?
Cc1cc(C)cc(C(=O)NCC(=O)OCC(=O)N2CCCC2)c1	0	0	0	0	0	-
CC(C)C(O)(C(=O)NNc1ccccc1)C(C)C	0	0	0	0	0	0
CN(C)C1=NCCN1CC1CCCC1	0	0	0	0	0	0
COc1ccccc1NC(=O)c1cnc(SCC(=O)NCCc2ccccc2)n(C)c1=O	0	10.3µM	16.4µM	0	0	?
SMILES	IL-1B inflam inh	TDP1 cell noCPT	DT40 TDP1 CPT	HT1080 IDH1KD tx	HT1080-NT tox	ELG1 repair inh
COc1ccc(CN(C)S(=O)(=O)c2ccc3c(c2)OCCO3)cc1	0	0	0	0	0	0
Cc1ccc(S(=O)(=O)N(C)C[C@@H]2OCc3cnnn3CCCC(=O)N([C@H](C)CO)C[C@H]2C)cc1	0	?	?	0	0	-
Cc1cccc(N2CCN(C(=O)C3COc4ccccc4O3)CC2)c1C (centres undefined)	0	?	0	0	0	?
Cn1cnc([N+](=O)[O-])c1Oc1cccc2ccccc12	-	29µM	?	21µM	?	0
Cc1cc(C)n2c(SCC(=O)Nc3ccc(F)cc3)nnc2n1	?	0	0	0	0	0
COc1ccc(OC)c(NC(=O)Cn2nc3c(cc2=O)CCCC3)c1	-	?	0	-	-	-
Cc1cccc(S(=O)(=O)C(C#N)c2nc3ccccc3nc2N2CC(C)OC(C)C2)c1 (centres undefined)	0	25.9µM	25.9µM	0[9.24 µM]	0	-
C=CCNc1nc2ccccc2nc1NS(=O)(=O)c1ccc(Br)cc1	0	0	0	0	?	0
COc1ccc(C(=O)CSc2nnc(CNc3ccc(C)cc3C)n2Cc2ccco2)cc1	?	23µM	18µM	0	0	?
C=CCC[C@@H](Cc1ccc(F)cc1)C(=O)OC[C@H](C)NC(=O)[C@H](CC=C)CC(=O)N(CCO)Cc1ccccc1	?	?	18µM	0	0	26µM
O=C(COC(=O)c1ccc(O)cc1)Nc1cccc(S(=O)(=O)NC2=NCCCCC2)c1	0	0	0	0	0	0
COc1ccc(/C=C/C(=O)c2c(O)ccc3c(C)cc(=O)oc23)cc1	?	?	?	?	?	0
c1ccc(CN2CCN(CCOCCOc3ccc4c(c3)CCC4)CC2)cc1	-59.5	23.1µM	?	?	16.4µM	0
CCCCNC(=O)c1ccc2c(=O)n(Cc3ccc(OC)cc3)c(=O)[nH]c2c1	-	0	0	-	-	-
CCCn1nc(NC(=O)c2ccncc2)c2cc3ccccc3nc21	?	?	0	0	0	?
C=CCC[C@@H](Cc1ccc(F)cc1)C(=O)OCCNC(=O)[C@@H](CC=C)CC(=O)N(CCO)Cc1ccccc1	-61	21µM	21µM	0	0	0
CC(C)c1ccc(OCC(=O)Nc2cc(-c3ccccc3)no2)cc1	-	0	0	-	-	-
c1ccc(-c2nc(NCC3CCCO3)c3oc4ccccc4c3n2)cc1 (centres undefined)	0	?	0	0	0	16µM
